The panel holds about 83,000 compounds, 20% with a hit somewhere; the sample as a whole holds those more often.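 Results are percent growth after 48 hours of single-concentration exposure. 100 means growth as in untreated cells, lower positive values show inhibition; negative values down to -100 show cell death.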 Unmarked numbers belong to inactive results. The source made the active and inactive calls. Rule for the calls: active = growth percent below 10; inactive = the rest.
Assays:
Test in all cases: NCI-60 one-dose screen, 48 h (100 = growth as untreated, 0 = no growth, -100 = all killed)
Conditions in all cases: 10 µM unless noted
[1] = test system: SR leukemia
[2] = test system: RPMI-8226 leukemia
[3] = test system: OVCAR-8 ovarian
[4] = test system: OVCAR-5 ovarian
[5] = test system: OVCAR-4 ovarian
[6] = test system: SK-OV-3 ovarian
[7] = test system: IGROV1 ovarian
[8] = test system: OVCAR-3 ovarian
[9] = test system: HS 578T breast
[10] = test system: NCI/ADR-RES ovarian

SMILES | growth [1] | growth [2] | growth [3] | growth [4] | growth [5] | growth [6] | growth [7] | growth [8] | growth [9] | growth [10]
CCCc1cc(NC)nc(S(=O)(=O)CC)n1 | 102% | 101% | 110% | 101% | 115% | 116% | 105% | 119% | 108% | 104%
Cc1nc(-c2ccccc2)cc2c(O)c(C(=O)NN)[nH]c(=O)c12 | 106% | 103% | 106% | 110% | 112% | 103% | 7.89% (active) | 105% | 109% | 118%
C#CCOc1cccc(Nc2ncnc3ccc(NC(=O)CCl)cc23)c1 | -42.1% (active) | -50.9% (active) | -4.18% (active) | -70.1% (active) | -33.9% (active) | 20.1% | -57.2% (active) | -74.8% (active) | 24.5% | -1.49% (active)
COc1ccc2c(O)c(/C=C3\N=Nc4ncccc43)oc2c1C[C@H]1CCNC[C@H]1F | -40.2% (active) | 9.58% (active) | 5.11% (active) | 16% | 2.83% (active) | 21% | 2.29% (active) | 1.29% (active) | -6.5% (active) | 31.3%
Brc1ccc(-n2cc(-c3nn[nH]n3)c(-c3cccs3)n2)cc1 | 110% | 99.3% | 98.8% | 100% | 100% | 93.5% | 93.2% | 105% | 96.3% | 107%
CC(C)N1CCN(Cc2ccc3c(NNC(=O)c4ccccc4)nc4cc(F)ccc4n23)CC1 | 8.09% (active) | 26.5% | 17.9% | 59.6% | 21.2% | 35% | 21.4% | 39.8% | 75.8% | 6.16% (active)
COc1ccc2nc(NC(=O)CSc3nnc4n3S(=O)(=O)c3ccccc3N4C)sc2c1 | 65.1% | 74.1% | 84.6% | 97.5% | 107% | 136% | 12.9% | 112% | 89.8% | 98.5%
O=S(=O)(Nc1cc(Br)c(O)c2ccccc12)c1ccc(F)cc1 | 11.6% | 27.2% | 3.09% (active) | 113% | -97.5% (active) | 99.7% | 81.4% | -0.424% (active) | 98.3% | 4.65% (active)
N#Cc1cccc(-c2c(-c3ccc4ccccc4c3)oc3ccccc3c2=O)c1 | 9.67% (active) | 46.2% | 62.4% | 53.3% | 68.1% | 51% | 36.5% | 40.2% | 69% | 27.2%
CN(C)c1ccc(/C=C/C(=O)c2ccc(-n3cc(CN4CCN(c5cc6c(cc5F)c(=O)c(C(=O)O)cn6C5CC5)CC4)nn3)cc2)cc1 | 7.11% (active) | -24.6% (active) | 23.3% | 84.2% | 93.1% | 71.6% | 39.6% | 46.6% | 57.4% | 92.1%
O=C(c1ccccc1)C1C(=O)N2C(=S)N(c3ccccc3)C(=O)C2C1c1ccc(Cl)cc1 (stereo not given) | 101% | 103% | 94.8% | 102% | 90.8% | 88% | 54.2% | 95.6% | 88.9% | 96.4%
CN1C(=O)N(C)C2Nn3c(s/c(=C\c4ccc(C(F)(F)F)cc4)c3=O)=NC21 (stereo not given) | 96.9% | 106% | 108% | 103% | 102% | 111% | 101% | 106% | 105% | 99.8%
COc1cc(CNC(=O)CCCC/C=C/C(C)C)ccc1OCc1nnc(Nc2ccc([N+](=O)[O-])cc2)o1 | 64.2% | 52.3% | 25% | 101% | 11.3% | 11.8% | 53.5% | 77.3% | 63.2% | 79.6%
Fc1cccc(CNc2c3ccccc3nc3ccccc23)c1F | 38.2% | 52.9% | 50.8% | 73.3% | 49.9% | 75.8% | 52.7% | 86.1% | 87% | 48.5%
N=C(N)c1ccc(-c2ccc(-c3ccc(Cl)cc3)s2)nc1 | 1.7% (active) | -24.6% (active) | -31% (active) | -28% (active) | 18.1% | 86.7% | -79.2% (active) | -93% (active) | 67.5% | 67.4%
N#Cc1c(-c2ccc(Cl)cc2)nc(SCC(=O)NC2=NN=C(c3ccccc3)CS2)[nH]c1=O | 42.7% | 73.5% | 101% | 112% | 83.4% | 47.5% | 90.4% | 83.7% | 93.7% | 86.7%
COc1ccc(-c2nc(SCC(C)C)nc(N/N=C\c3ccc(F)cc3)c2C#N)cc1 | 46.7% | 98.2% | 96.3% | 95.6% | 8.96% (active) | 112% | 80.5% | 70.5% | 62.4% | 84.2%
O=C(CCC(=O)N/N=C/c1ccccc1O)N/N=C/c1ccccc1O | 27% | 83% | 46.4% | 82.7% | 26.2% | 50.8% | 48.5% | 23.4% | 76.9% | 46.9%
COC(=O)c1c2c(c(C)[n+]([O-])c1C)C(=O)C(NCc1ccc(Cl)cc1)=CC2=O | 48.6% | 69.8% | 33.1% | 97.3% | 36.6% | 95.8% | 61.2% | -7.64% (active) | 92.2% | 54.8%
OCCNCCCOc1ccc2ncnc(Nc3ccc(Oc4cccc(C(F)(F)F)c4)c(Cl)c3)c2c1 | 5.48% (active) | -12.1% (active) | 32.1% | 72.8% | 5.48% (active) | 13.7% | -35% (active) | 3.15% (active) | 34.2% | 69.1%
CCCCCCCCn1ccc2cc(NC(=O)Cn3cc(CN4CCCCC4)nn3)ccc21 | 5.39% (active) | -59.2% (active) | 42% | 73.7% | 59.1% | 67.5% | 45.5% | 26% | 41.5% | 72.7%
O=[N+]([O-])C1C(c2ccccc2)C12c1ccccc1-c1ccccc12 (stereo not given) | -14.8% (active) | -17.3% (active) | -28% (active) | 23.9% | 57.2% | 2.18% (active) | 20.5% | -31.2% (active) | 38.6% | -27.4% (active)
CCOC(=O)CSc1ncnc2c1c(-c1ccccc1)c(-c1ccccc1)n2-c1ccc(C)cc1 | 80.4% | 37.8% | 54.5% | 93.8% | 80.4% | 56% | 79.9% | 66.4% | 81.7% | 98.4%
CC(C)OC(=O)c1ccc2[nH]c(O)c(C(=Nc3ccc(N(C)C(=O)CN4CCN(C)CC4)cc3)c3ccccc3)c2c1 | -20.3% (active) | -28.9% (active) | -37.4% (active) | -36.2% (active) | -72.3% (active) | -81.6% (active) | -39.2% (active) | -75.7% (active) | -7.07% (active) | 38.4%
CC(O)c1cnc(/C=C2\SC(=S)N(Cc3ccccc3)C2=O)s1 (stereo not given) | 32% | 4.74% (active) | 52.1% | 90.1% | 101% | 95.7% | 94% | 53.2% | 95.3% | 92.7%
Cc1ccccc1Cn1cnc2ccc(-c3cc(NC(=O)c4ccc(NC5CCN(C)CC5)cc4)n[nH]3)cc21 | 52.9% | 77.1% | 104% | 69.9% | 62.5% | 75.7% | 26.5% | 99.8% | 2.06% (active) | 104%
CCCC(O)Cn1ncc(C(=O)OCC)c1NC(=O)NCc1ccccc1F (stereo not given) | 93.5% | 67.4% | 89.9% | 108% | 87.1% | 102% | 92.9% | 91.1% | 102% | 92.6%
